High-throughput results deposited in PubChem by several laboratories.
Bead autofluor – flagged as autofluorescent in microsphere protease counterscreen. fluorescence intensity (test concentration not listed). AID 624483. hit rate 3.1% among 360,000. compound autofluorescence counterscreen, microsphere flow cytometry; active compounds read high; in the data active = fluorescence intensity above about 16000; inconclusive = no clear call, values can overlap the other calls
BH1578 lux ind – inducers of Vibrio cholerae quorum light production without autoinducers, primary screen, BH1578 luxS cqsA deficient, single point; V. cholerae BH1578 lux reporter, luminescence, 6 h; activation, % at 18.7 µM; hit rate 0.16% among 350,000; AID 588436, 2011; in the data active = activation mostly above about 9.7%, no sharp cut-off; inconclusive = no clear call, values can overlap the other calls; inactive = mostly below about 3.7%
Anthrax LF prot – Bacillus anthracis LF protease inhibitors, primary screen, biochemical, multiplex microsphere, MLPCN library. multiplex microsphere protease cleavage assay. inhibition, % at 10 µM. hit rate 0.12% among 360,000. Lethal factor (Bacillus anthracis), P15917; also: plate controls were buffer without enzyme for full effect and enzyme alone for no effect
BoNT A protease – BoNT/A light chain protease inhibitors, primary screen, biochemical, flow cytometry, MLPCN library; Botulinum neurotoxin type A light chain protease (Clostridium botulinum A str. ATCC 3502); multiplex microsphere protease substrate cleavage; inhibition, % at 10 µM; hit rate 0.17% among 360,000; also: plate controls were buffer without enzyme for full effect and enzyme alone for no effect
BoNT F protease – BoNT/F light chain protease inhibitors, primary screen, biochemical, flow cytometry, MLPCN library | Multiplex microsphere protease cleavage assay | Botulinum neurotoxin type F light chain protease (Clostridium botulinum) | hit rate 0.22% among 360,000 | inhibition, % at 10 µM; in the data active = inhibition above about 35%, passing the limit was not always enough; inconclusive = no clear call, values can overlap the other calls; also: plate controls were buffer without enzyme for full effect and enzyme alone for no effect
BoNT-A LC CP1 – BoNT/A light chain protease inhibitors, confirmation, biochemical, flow cytometry, cherry pick 1 | hit rate 3% among 720 | shares compounds with BoNT F protease | AID 602139, 2011 | multiplex microsphere protease assay | inhibition, % at 10 µM; in the data active = inhibition above about 32%
BoNT-F LC CP1 – BoNT/F light chain protease inhibitors, confirmation, biochemical, flow cytometry, cherry pick 1. inhibition, % at 10 µM. 720 tested, under 10 active. shares compounds with BoNT F protease. multiplex microsphere protease cleavage assay; call rule not given here
LF protease CP1 – Bacillus anthracis LF protease inhibitors, confirmation, biochemical, multiplex microsphere, cherry pick 1; 720 tested, under 10 active; shares compounds with BoNT F protease; AID 602142, 2011; inhibition, % at 10 µM; multiplex microsphere protease cleavage assay; call rule not given here
Active calls of the source: *; i = inactive; ? = inconclusive; . = not tested or not shown; + = active, no number. Shown are actives, neighbours in structure and some others; about 3.5% of the full set was active somewhere. Rule as the data show it, unless noted: active = inhibition above about 30%; inconclusive = no clear call, values can overlap the other calls; inactive = below that.

SMILES	Bead autofluor	BH1578 lux ind	Anthrax LF prot	BoNT A protease	BoNT F protease	BoNT-A LC CP1	BoNT-F LC CP1	LF protease CP1
Cc1ccccc1NS(=O)(=O)c1cc(C(=O)N2CCCC2)ccc1C	.	i	.	.	.	.	.	.
c1ccc(-c2cnn3c(-c4ccccc4)c(-c4ccccc4)nc3n2)cc1	5602	0	21	37*	21	26	23	11
COc1ccc(CCCc2nnc(SCC(=O)Nc3nc(C)cs3)n2C)cc1	11415	i	-17	?	35*	0	-6	-1
Cc1cc2cc(CNC(=O)c3ccc4c(c3)OCO4)ccc2n1C	1744	i	-50	65*	-86	7	-11	3
COc1ccc(S(=O)(=O)NCC2CCCO2)cc1Cl (stereo not drawn)	2925	i	-12	-1	35*	-1	-4	-2
O=C(O)c1cc([N+](=O)[O-])cc([N+](=O)[O-])c1N1CCN(c2cccc(C(F)(F)F)c2)CC1	3587	-6	-1	2	2	.	.	.
CC1(C)CC(=O)C2=C(C1)OC(/N=C/N1CCCC1)=C(C#N)C2c1ccccc1 (stereo not drawn)	5383	0	-1	-1	-2	.	.	.
Clc1ccc(/C=C/c2ncc[nH]2)c(Cl)c1	3685	i	-8	5	40*	0	-6	-1
COc1cc(OC)cc(C(=O)NCc2ccc3c(c2)cc(C)n3C)c1	2199	i	-47	73*	-82	1	-1	-4
Cn1c(=O)[nH]c(=O)c2c1nc1n2CC(O)CN1c1ccccc1 (stereo not drawn)	3482	-8	-14	3	36*	0	-1	-2
Cc1ccccc1-n1nc(C)c(N=O)c1N	4268	0	-6	0	0	.	.	.
CCCNC(=O)c1ccccc1NC(=O)c1ccccc1N(C)S(=O)(=O)c1ccc(C)cc1	12100	0	1	-1	38*	-1	-1	-1
CCC(C)NC(=O)CSc1nc2ccsc2c(=O)n1-c1ccc(OC)cc1 (stereo not drawn)	4915	-1	-3	1	14	.	.	.
CCc1ccc(Nc2nc3ccccc3c(=O)s2)cc1	5006	0	33*	8	76*	0	-3	-1
COc1ccc(CC(=O)NCc2ccc3c(c2)cc(C)n3C)cc1OC	2746	0	10	51*	-25	2	-8	-4
CS(=O)(=O)NCCSc1cc(C(F)(F)F)nc2ccccc12	3486	i	8	?	?	.	.	.
Cc1nnc(N(C(=O)c2cnccn2)c2ccccc2)s1	3628	i	-5	0	33	0	-1	2
COC(=O)Nc1nnc(/C=C/c2ccccc2)s1	1955	0	-1	-1	0	.	.	.
Cc1ccc(S(=O)(=O)N(CC(=O)NCc2ccncc2)Cc2ccccc2F)cc1	2926	0	10	-2	35*	0	-3	-2
COc1ccc(Cl)cc1N(CC(=O)NC(C)(C)C)S(=O)(=O)c1ccc(C)c([N+](=O)[O-])c1	2277	0	-2	0	-2	.	.	.
Cc1cc(C(=O)Nc2ccc(S(=O)(=O)Nc3onc(C)c3C)cc2)c(C)o1	10628	0	-21	30*	42*	0	0	-1
CCOC(=O)C(O)(c1ccc(N(CC)S(=O)(=O)c2ccc(C)cc2)cc1)C(F)(F)F (stereo not drawn)	6229	i	-1	8	70*	2	-3	-3
CCCCn1c(N)c(N(CC(C)C)C(=O)COC(=O)Cc2c(C)nc3ccccc3c2C)c(=O)[nH]c1=O	5502	i	1	2	7	.	.	.
COc1ccccc1Oc1ccc2c(c1)C(=O)N(CC(=O)O)C2=O	3877	6	2	-1	38*	-1	1	-1
COc1ccc(N2C(=O)C3CCCN3C2c2ccccc2)cc1Cl (stereo not drawn)	4581	5	0	0	53*	0	4	1
SMILES	Bead autofluor	BH1578 lux ind	Anthrax LF prot	BoNT A protease	BoNT F protease	BoNT-A LC CP1	BoNT-F LC CP1	LF protease CP1
CCOC(=O)CSc1nc2sc3c(c2c(=O)n1-c1ccc(OCC)cc1)CCN(C)C3	3704	i	20	53*	10	1	2	4
O=c1c2oc3ccccc3c2ncn1Cc1ccccc1Cl	10056	0	-7	0	-1	.	.	.
CCOC(=O)c1ccccc1NC(=O)COC(=O)c1ccccc1C(=O)N(C)c1ccccc1	4278	1	?	?	?	.	.	.
COc1cccc(CNC(=O)Cn2ccc3cc(S(=O)(=O)N4CCCCCC4)ccc32)c1	2232	0	0	6	9	.	.	.
O=C(Nc1ccccc1C(F)(F)F)c1cc2ncc(CCCl)cn2n1	2463	0	-3	0	3	.	.	.
Cc1ccccc1NC(=O)c1cccnc1	3631	i	10	3	66*	0	-1	1
Cc1cccc2cc(C(c3nnnn3C3CCCC3)N3CCOCC3)c(=O)[nH]c12 (stereo not drawn)	21873*	i	0	?	-2	-3	-5	-4
O=C(O/N=C(\c1ccccc1)c1ccncc1)c1ccccc1Cl	4458	0	-3	0	0	.	.	.
Cc1cc(C)[n+](-c2ccc(Oc3ccccc3)c(S(=O)(=O)[O-])c2)[nH]1	4417	0	-7	1	-10	.	.	.
COc1ccc(OCC(=O)Nc2ccc(S(=O)(=O)N(C)c3ccccc3)cc2)cc1	6063	i	-1	0	-5	.	.	.
COc1ccc(-c2cc(C(F)(F)F)nc(SCC(=O)NCCCN3CCOCC3)n2)cc1	2018	0	0	0	-2	.	.	.
COc1ccc2c(c1)C(c1ccc(Cl)cc1)NC(=O)C2 (stereo not drawn)	2838	i	2	1	-4	.	.	.
O=S(=O)(NCc1cccnc1)c1cc(Cl)ccc1Cl	7951	-1	-29	34*	37*	1	-6	2
Cc1ccc(S(=O)(=O)NCc2ccc(C(=O)NCCc3ccc(S(N)(=O)=O)cc3)cc2)cc1	3558	i	5	0	-29	.	.	.
